gsp antag – gsp mutant antagonism; gsp-mutant cells, cAMP HTRF, 30 min; Potency, µM (series often up to 76.9 µM), usual class: inhibitors; 340,000 compounds, 0.4% hits; calls by dose curve; cell line not stated here;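 further: intracellular cAMP measured with PDE inhibitor Ro 20-1724 present during compound exposure; nearly all actives have a fitted effect of over 65% in size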
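HTRF cAMP measurement after 30 min RT detection following 30 min, 37C compound treatment alongside […] (added as 300 uM solution) in G418-selected cells seeded at 2000/well and grown 16–24 h.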
gsp ag – gsp mutant agonism. gsp mutant cells, cAMP HTRF, 30 min. 340,000 compounds, 0.13% hits. AID 624287. Potency, µM (top dose mostly 76.9 µM), most hits filed as activators; active means well fitted activation curve with a large enough effect; inconclusive means small, poorly fitted or top-dose-only effect, or another doubt; inactive means no such curve, though single readings can be large or run the other way; cell line not stated here;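 further: phosphodiesterase inhibitor Ro 20-1724 added with compounds to block cAMP breakdown; nearly all actives have a fitted effect of over 60% in size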
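Cells stably selected in G418 were plated at 2000/well, grown 16-24 hr, then given compounds in DMSO with the PDE inhibitor […] (300 uM solution added) for 30 min at 37C; cAMP was read by HTRF.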
TSHR antag – blocks TSH signaling through the human TSH receptor | AID 504810 | 330,000 compounds, 0.2% hits | activity change, negative = inhibition, % at 11.5 µM | TSHR-expressing cells, TSH-stimulated cAMP HTRF, 2 h; stronger effect = lower value;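 active means activity change below a set negative limit, meaning inhibition stronger than a set level, cut at about -70% in these data; inconclusive means activity change between two set negative limits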
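Read-out is FRET at 665 nm (cryptate excitation 337 nm) from a cryptate-tagged anti-cAMP antibody, competed by cell cAMP against cAMP-d2. Compounds are tested on freshly harvested TSHR cells challenged with 4nM TSH (EC80) for 2 hours at 37 deg C.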
RXFP1 agonist – RXFP1 (human) receptor agonism; 370,000 compounds, 0.3% hits; Q9HBX9; Potency, µM (top dose mostly 57.5 µM), actives largely listed as activators; HEK293T-RXFP1 cAMP TR-FRET, 30 min; response scale: percent of porcine relaxin response, buffer zero; active means well fitted activation curve with a large enough effect; inconclusive means small, poorly fitted or top-dose-only effect; further: nearly all actives have a fitted effect of over 60% in size
Target sequence (Q9HBX9 whole entry, looked up): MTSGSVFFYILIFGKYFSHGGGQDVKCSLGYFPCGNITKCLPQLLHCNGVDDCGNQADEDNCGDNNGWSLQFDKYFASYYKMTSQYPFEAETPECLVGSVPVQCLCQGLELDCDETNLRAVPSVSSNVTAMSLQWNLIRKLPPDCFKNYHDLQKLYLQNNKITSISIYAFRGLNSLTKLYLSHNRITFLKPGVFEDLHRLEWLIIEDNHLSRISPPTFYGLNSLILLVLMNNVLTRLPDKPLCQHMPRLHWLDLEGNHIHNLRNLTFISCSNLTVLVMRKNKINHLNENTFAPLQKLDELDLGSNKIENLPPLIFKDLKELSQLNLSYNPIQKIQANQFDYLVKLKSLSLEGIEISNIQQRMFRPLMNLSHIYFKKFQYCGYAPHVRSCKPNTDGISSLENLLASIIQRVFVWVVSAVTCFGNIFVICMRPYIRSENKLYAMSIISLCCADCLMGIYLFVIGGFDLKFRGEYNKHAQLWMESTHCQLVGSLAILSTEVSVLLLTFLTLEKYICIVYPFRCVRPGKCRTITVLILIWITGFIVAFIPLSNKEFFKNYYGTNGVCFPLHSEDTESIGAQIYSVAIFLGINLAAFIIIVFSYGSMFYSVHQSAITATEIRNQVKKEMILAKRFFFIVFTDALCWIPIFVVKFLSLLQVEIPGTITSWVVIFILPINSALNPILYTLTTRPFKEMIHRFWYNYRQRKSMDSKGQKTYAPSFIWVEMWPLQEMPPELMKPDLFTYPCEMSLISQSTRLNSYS
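cAMP rise read by TR-FRET after 30 min, 37C compound exposure (up to 58 uM) in RXFP1-transfected HEK293 cells with Ro 20174 present. EC50 from Hill-equation fits, with 29 nM porcine relaxin as 100% and buffer as basal.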
RXFP1 antag – antagonists of human relaxin receptor RXFP1; HEK293-RXFP1, relaxin-stimulated cAMP HTRF, 30 min; stronger effect = lower value; activity change, negative = inhibition, % at 57.5 µM; 350,000 compounds, 0.59% hits;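 active means activity change of -60% or lower, but not beyond a set lower limit; inconclusive means change between -60% and -40%, or beyond the set limit; inactive means change above -40%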
Of the large screens only hits and unclear results are named; the others gave an inactive call. Only some compounds are listed: those with a hit (about 1% of all), similar ones and a draw of the others.

N#CCCn1nc(-c2ccc(Br)cc2)cc1Nc1ccccc1NC(=O)C(F)(F)F	gsp antag 32µM
O=C(c1ccc2c(c1)N(Cc1ccccc1Cl)C(=O)c1ccccc1S2)N1CCCC1	RXFP1 antag -68 (no result: gsp antag, gsp ag, TSHR antag)
Cc1nn(C)c(C)c1N1C(=O)c2cccc3c(Br)ccc(c23)C1=O	gsp ag 13µM
CCC(=O)OCc1cc(=O)n2nc(C3CC3)sc2n1	none (no result: gsp antag, gsp ag, TSHR antag, RXFP1 antag)
COc1cc(NC(=O)c2cc3c(=O)oc4ccc(C)cc4c3s2)cc(OC)c1OC	none (no result: gsp antag, gsp ag, TSHR antag, RXFP1 antag)
Cc1ccc(C(C)C)c(OCc2ccc(C(=O)N/N=C/c3ccc(C(=O)O)cc3)cc2)c1	RXFP1 antag -69
COc1cc(C(=O)Nc2nc(-c3ccc(C)cc3)cs2)ccc1OCC(=O)N1CCOCC1	none
CC(=O)N[C@@H](CO)C(=O)N[C@@H](CC(=O)O)C(=O)N[C@@H](CCCCN)C(=O)N1CCC[C@H]1C(=O)O	none (no result: gsp antag, gsp ag, TSHR antag, RXFP1 agonist)
Cc1cc(F)ccc1NC(=O)C1CCCN(C(=O)c2cnn(-c3ccccc3)c2-n2cccc2)C1 (stereo not drawn)	none (no result: gsp antag, gsp ag, TSHR antag, RXFP1 antag)
c1ccc(C(O[C@H]2CCCN(CCc3ccc4c(c3)OCO4)C2)c2ccccc2)cc1	RXFP1 antag -62 (no result: gsp antag, gsp ag, TSHR antag, RXFP1 agonist)
C(=NOCc1ccccc1)c1ccncc1	none (no result: TSHR antag, RXFP1 agonist)
COc1ccc(OC)c(/C=C2\SC(=S)N(NS(=O)(=O)c3ccccc3)C2=O)c1	gsp antag 18µM, gsp ag inconclusive
Cc1cc(C)cc(N(CC(=O)NCc2ccco2)C(=O)c2snc(C(N)=O)c2N)c1	RXFP1 antag -60
Cc1ccc(C)c(N2CCN(C(=O)CCS(=O)(=O)c3ccc4c(c3)NC(=O)CO4)CC2)c1	gsp antag 50µM
Cc1cc(NCCCO)n2nc(-c3cccs3)cc2n1	none
CC1(C)SC2C(NC(=O)C(c3ccccc3)S(=O)(=O)O)C(=O)N2C1C(=O)O (stereo not drawn)	none (no result: gsp antag, gsp ag, TSHR antag, RXFP1 agonist)
Cc1ccc(O)c(NC(=O)CCS(=O)(=O)c2nc(-c3cccs3)cc(C(F)(F)F)n2)c1	none (no result: gsp antag, gsp ag, TSHR antag)
COc1cccc(NC(=S)NC(=O)/C=C/c2ccco2)c1	none
CCOc1ccc(CCNC(=O)c2cnc3c(-c4ccc(F)cc4)c(C)nn3c2C)cc1	none (no result: gsp antag, gsp ag, TSHR antag)
O=C(NCc1cccnc1)C1CCN(Cc2cc3ccccc3n2Cc2cccc(Cl)c2)CC1	none (no result: gsp antag, gsp ag, TSHR antag)
CCN(C(=O)c1ccco1)c1nnc(-c2ccc(OC)cc2)s1	gsp ag 32µM, RXFP1 agonist inconclusive
CC[C@@H](CO)NCCN[C@@H](CC)CO	none (no result: gsp antag, gsp ag, TSHR antag, RXFP1 agonist)
Cc1[nH]n(-c2ccccc2)c(=O)c1/C=C1/C=c2ccccc2=N1	none
O=C1c2cccnc2C(=O)N1Cc1ccc(F)cc1S(=O)(=O)NCc1ccco1	gsp ag inconclusive, RXFP1 agonist 25µM
O=C(CSc1ccc(-c2ccco2)nn1)NCc1ccccc1Cl	gsp ag 11µM (no result: RXFP1 antag)
Cc1cc(C)n(-c2nc3ccccc3nc2Nc2ccc(Cl)c(Cl)c2)n1	none (no result: gsp antag, gsp ag, TSHR antag)
COc1ccc(OC)c(/C=C2\SC(=S)N(NS(=O)(=O)c3ccc(C)cc3)C2=O)c1	gsp antag inconclusive, RXFP1 antag inconclusive
Cc1ccc(NC(=O)Cn2c(=O)c(C(F)(F)F)nc3ccccc32)c(C)c1	none (no result: gsp antag, gsp ag, TSHR antag, RXFP1 antag)
O=C(COc1ccccc1[N+](=O)[O-])Nc1ccc(N2CCN(C(=O)c3cccs3)CC2)cc1	gsp antag 28µM
O=C(O)C1CCC(Cn2c(SCc3cc(=O)n4cc(Br)ccc4n3)nc3ccsc3c2=O)CC1 (stereo not drawn)	RXFP1 agonist 8.9µM (no result: gsp antag)
COc1ccccc1C1CCN(c2cc(O)ccc2[N+](=O)[O-])CC1	gsp antag 32µM
C/C(=N\NC(=O)c1ccccc1[N+](=O)[O-])c1ccc(Br)s1	RXFP1 antag -66
CCC(=O)N1CCN(c2nc(CC)nc3sc4c(c23)CCCC4)CC1	gsp antag 20µM
Cc1ccc(-n2c(Cl)c(Cl)nc(Cl)c2=O)cc1	TSHR antag -95, RXFP1 antag -103
O=C(Nc1ccc(N2CCOCC2)c(Cl)c1)c1ccc2c(c1)OCCO2	none
CC(C)N(Cc1ccccc1)C(=O)COC(=O)c1cc(S(=O)(=O)N(C)C)ccc1N1CCCC1	RXFP1 antag -75 (no result: RXFP1 agonist)
O=S(=O)(c1cc(Br)c(Cl)s1)N1CCCC1	TSHR antag -78
Cn1c2ccccc2c2nnc(SCC(=O)Nc3cccc(C(=O)O)c3)nc21	gsp ag 14µM, RXFP1 agonist 16µM
C[C@@]12C(=O)N(c3ccc(C(F)(F)F)cc3)C(=O)N1[C@@H]1c3ccccc3OC[C@@H]1[C@H]2c1ccccc1	gsp antag 32µM (no result: gsp ag, RXFP1 antag)
CCOc1cc(/C=N/NC(=O)c2ccccc2OCc2ccc(F)cc2)ccc1O	gsp antag 35µM, gsp ag inconclusive
COc1ccc2cc(CNc3ccccc3)c(=O)n(CC(=O)Nc3ccc(C(C)=O)cc3)c2c1	none (no result: gsp antag, gsp ag, TSHR antag, RXFP1 antag)
Cc1ccc(C)c(OCCC(=O)OCC(=O)NCCNC(=O)COC(=O)CCOc2cc(C)ccc2C)c1	RXFP1 antag -62
COc1ccccc1CNC(=O)CCc1ccccc1	none
CCC(=O)c1ccc(OCC(=O)Nc2cccc(S(=O)(=O)N(C)c3ccccc3)c2)cc1	gsp antag 28µM, TSHR antag inconclusive
COc1cc2nc(NCc3ccccc3)n3nc(-c4ccccc4)nc3c2cc1OC	none (no result: gsp antag, gsp ag, TSHR antag, RXFP1 antag)
CC(C)CC1N=C2c3ccccc3N=C(SCC(=O)NCCc3ccc(Cl)cc3)N2C1=O (stereo not drawn)	none (no result: gsp antag, gsp ag, TSHR antag)
O=C(c1ccc(Oc2ccc([N+](=O)[O-])cc2Cl)cc1)N1CCCC1	gsp antag 11µM
O=[N+]([O-])c1ccc(CSc2nnc3ccccn23)cc1	gsp ag 18µM
Cc1cc(N2CCN(C(c3ccccc3)c3ccccc3)CC2)n2ncnc2n1	RXFP1 antag inconclusive (no result: TSHR antag)
Cc1ccc(N(C(=O)c2snc(C(N)=O)c2N)C(C(=O)NCC2CCCO2)c2ccc(C)o2)c(C)c1 (stereo not drawn)	RXFP1 antag -63
CCn1c2ccccc2c2cc(/C=N/NC(=O)c3cc(O)cc(O)c3)ccc21	gsp antag inconclusive, RXFP1 antag -83
Cc1ccc(CCNC(=O)c2ccc(CNS(=O)(=O)c3ccc(F)cc3)cc2)cc1	RXFP1 antag -71 (no result: gsp antag, gsp ag, TSHR antag)
CN(Cc1ccccc1F)c1nc(-c2cccnc2)nc2ccccc12	gsp antag inconclusive, RXFP1 antag -67
CCCN(C(=O)c1ccco1)c1nnc(-c2cccc(C)c2)s1	none
CCCn1c(=O)c2sccc2n2c(CCCC(=O)NCc3cccnc3)nnc12	gsp ag inconclusive
O=C(Nc1ccc(Cl)c(-c2nc3cc(Cl)ccc3o2)c1)c1cc([N+](=O)[O-])ccc1N1CCOCC1	none (no result: gsp antag, gsp ag, TSHR antag, RXFP1 antag)
CCOC(=O)c1[nH]c2ccc(OC)cc2c1NC(=O)c1ccc2c(c1)OCO2	none
COc1ccc(CCC(=O)NCCc2csc(-c3cccc(C)c3)n2)cc1	RXFP1 antag -73 (no result: gsp antag, gsp ag, TSHR antag)
Cc1ccc(N/C(N)=N/c2nc3c(c(=O)[nH]2)CCCC3)c(C)c1	none
CCOC(=O)C/C(C)=N\Nc1nc(-c2ccccc2)cs1	gsp antag 8.9µM
COc1ccc(C(=O)NCC(=O)Nc2ccc(F)cc2)cc1OC	none

High-throughput results: PubChem, National Center for Advancing Translational Sciences (NCATS)
